About 540 (0.62%) of roughly 87,000 compounds were called active. How the calls were made is not given here. Many of the other results were omitted from the sample, so actives are more common in it than they were. Results with a measured potency or affinity are listed apart.

This assay is described as follows: MT1-MMP gene expression reporter suppression – cell-based, luciferase reporter, luminescence (AID 618).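 Further: actives suppress MT1-MMP promoter-driven transcription so potencies describe inhibitors.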 The note with it: MT1-MMP promoter luciferase reporter cells. On the technique in general: In a reporter assay the amount or activity of a reporter protein is the signal.
For the molecule `c1ccc(C2C3=C(CCCC3)Nc3ncnn32)cc1` (stereo unspecified), the result was inactive.

With `Clc1ccccc1CSc1nnc(Cn2cnc3ccccc32)n1-c1ccccc1`, the molecule was called inactive.

For `Nc1nc2ccc(-c3nc4ccccc4o3)cc2s1`, the call was inactive.

In the case of `CCOc1c(S(=O)(=O)N2CCCC2)ccc(Cl)c1Cl`, the result was inactive.

With `CSC(=O)CC(=O)NC(=O)c1ccccc1`, the molecule was classed as inactive.

On to `Cc1ccc(CNC(=O)[C@H]2C[C@@H]2[C@H](NP(=O)(c2ccccc2)c2ccccc2)c2ccccc2)o1`, for which the result was inactive.

For `C=CCc1c(C)c(C#N)c2nc3ccccc3n2c1N1CCN(C)CC1`, the molecule was called inactive.

In the case of `Cc1ccc(Nc2nc(N3CCOCC3)c3ccccc3n2)cc1`, the molecule was called inactive.

Regarding `COC(=O)C1=C(C)N(CCCC(=O)O)C(=O)NC1c1ccccc1Cl` (stereo unspecified), the result was inactive.

Consider `O=C1CC(c2ccccc2)n2nc(NC(=O)c3cccs3)nc2N1` (stereo unspecified), for which the result was inactive.

For the molecule `O=C1CCCCCN1C(=O)c1ccc(C(=O)N2CCCCCC2=O)cc1`, the result was inactive.

With `COc1ccc(CNC(=O)CCCCCn2c(SCC#N)nc3cc4c(cc3c2=O)OCO4)cc1`, the outcome was inactive.

Consider `CC(/C=C/c1ccc(O)cc1)=N/O`, for which the molecule was called inactive.

As to `COc1ccc(Nc2nc(C)c3ccccc3n2)cc1`, the result was inactive.

Take `O=C(C1CCCN(Cc2ccccc2)C1)N1CCCCC1` (stereo unspecified): the molecule was called inactive.

For `COc1ccccc1NC(=O)NC(=O)N(C(C)C)S(C)(=O)=O`, the outcome was inactive.

Take `Nc1nonc1C(=O)NCCNCc1cc(Br)ccc1OCc1ccc(F)cc1`: the result was inactive.

Consider `COc1ccccc1N1CCN(C(=O)C2c3ccccc3Oc3ccccc32)CC1`, for which the molecule was called active.

Regarding `Cc1ccccc1C1CC(c2ccc(F)cc2)Nc2nc(N)nn21` (stereo unspecified), the molecule was classed as inactive.

With `Cc1ccc(-n2nc3c(c2NC(=O)c2ccc(OC(C)C)cc2)CS(=O)C3)cc1` (stereo unspecified), the result was inactive.

Turning to `O=C(O)c1ccc(COc2ccccc2Cl)cc1`, the molecule was classed as inactive.

Consider `O=C(NCC(c1cccs1)N1CCOCC1)c1ccc(Cl)s1` (stereo unspecified), for which the outcome was active.

Regarding `O=C(O)c1ccccc1COc1ccccc1Cl`, the outcome was inactive.

Take `COc1ccc2[nH]c3nc(SC(C)C)nnc3c2c1`: the molecule was classed as active.

In the case of `CCOc1ccc(OCc2ccc(C(=O)N3CCCC3)o2)cc1`, the call was inactive.

As to `COC(=O)c1ccc(S(=O)(=O)c2ccccc2)c(N)c1`, the result was inactive.

Take `Cc1c(C(=O)OC2CCCCC2)[nH]c2c1C(=O)CC(C)(C)C2`: the outcome was inactive.

`Cc1c(C(=O)Nc2ccncc2)oc2ccccc12`: the molecule was called inactive.

As to `Cc1ccnn1CCSCC(=O)O`, the molecule was classed as inactive.

Take `COC(=O)[C@@H]1C[C@H]2CC[C@H](O)C[C@H]2N1Cc1ccc(-c2ccccc2)cc1`: the molecule was classed as active.

For the molecule `COCCn1nnnc1CN1CCC(C)CC1`, the call was inactive.

As to `O=C(NCc1ccc2c(c1)OCO2)C1(S(=O)(=O)c2ccccc2)CC1`, the outcome was inactive.

For the molecule `CCOC(=O)c1cccc(NC(=O)c2cccnc2)c1`, the outcome was inactive.

Regarding `COc1ccc(S(=O)(=O)N[C@@H](Cc2ccccc2)C(=O)N2CC[C@@]3(O)CCCC[C@H]3C2)cc1`, the molecule was classed as inactive.

Consider `COc1ccccc1NC(=O)CSc1nnnn1-c1ccc(C)cc1`, for which the molecule was classed as inactive.

In the case of `Cc1ccc(C(=O)/C=C/Nc2cccc(O)c2)cc1`, the outcome was active.

For the molecule `CC(=O)c1ccc(NC(=O)CSc2nnc(NC(=O)CN3CCOCC3)s2)cc1`, the outcome was inactive.

For `Cc1oc(-c2ccc3c(c2)OCCO3)cc1C(=O)NC(CCC(=O)O)C(=O)O` (stereo unspecified), the molecule was called inactive.

For the molecule `Cc1[nH]c2ccccc2c1/C=N/n1cnnc1`, the result was inactive.

As for `CS(=O)(=O)c1ccc2nc(NC(=O)c3cccs3)sc2c1`, the outcome was active.

Turning to `Cc1oc(C)c(C(=O)Nc2ccc(CC(=O)O)cc2)c1C(=O)Nc1ccc(CC(=O)O)cc1`, the outcome was inactive.

Take `COCc1cc(C)nc2sc(C(=O)Nc3nccs3)c(N)c12`: the result was inactive.

Consider `COc1cccc(C(=O)Nc2ccccc2)c1`, for which the result was inactive.

As to `CCOc1cccc(-c2nc3cc(C)ccc3o2)c1`, the molecule was classed as inactive.

Take `Cc1sc2nc(CSc3nnc(Cc4cccs4)n3C3CCCCC3)[nH]c(=O)c2c1C`: the outcome was inactive.

With `c1ccc(-n2nnc3c(N4CCOCC4)ncnc32)cc1`, the result was active.

On to `COc1ccccc1-c1cc(C(F)(F)F)nc(S(=O)(=O)CCCC(=O)N2CCCCC2C)n1` (stereo unspecified), for which the molecule was classed as inactive.

Take `CC(=O)N1c2ccccc2N(Cc2ccc(C)cc2C)C(=O)C1(C)C`: the call was active.

Regarding `CCC(C)OC(=O)c1[nH]c2c(c1C)C(=O)CC(c1ccc(N(C)C)cc1)C2` (stereo unspecified), the outcome was inactive.

As to `Brc1ccc(OCc2nc(-c3ccccn3)n[nH]2)cc1`, the result was inactive.

Regarding `COc1cccc(NC2=NCC(=O)N2Cc2cccs2)c1`, the outcome was inactive.

With `CN1Cc2cc(C(=O)c3cc(Cl)cc(CSc4ncccn4)c3O)cnc2NC1=O`, the result was active.

On to `CCCCOC(=O)C(C)Nc1n[nH]c(=S)[nH]c1=O` (stereo unspecified), for which the molecule was classed as inactive.

Regarding `COC(=O)c1ccccc1NC(=O)CN1CCC(NC(=O)c2ccccc2C)CC1`, the result was inactive.

For the molecule `COc1ccccc1-c1nnc(SCC(=O)O)n1C`, the outcome was inactive.

`CCOc1ccccc1C1CC(=O)Nc2cc3c(cc21)OCO3` (stereo unspecified): the result was active.

As for `Cc1ccc(CC2CC(=O)N(c3cc(C)on3)C2=O)cc1` (stereo unspecified), the molecule was called inactive.

As for `Cc1ccc(S(=O)(=O)NCc2cccnc2)s1`, the molecule was called inactive.

For `CCN(Cc1ccccc1)C(c1cc2cc(C)ccc2[nH]c1=O)c1nnnn1CCOC` (stereo unspecified), the molecule was called inactive.

Take `Cc1cc(=O)[nH]c(-n2nc(C)cc2C)n1`: the molecule was classed as inactive.

Take `COc1ccc(OC)c(Nc2nc(N)nc(-c3cc4ccccc4o3)n2)c1`: the molecule was called inactive.

As to `COC(=O)N1[C@H](C)C=C[C@]1(Cc1ccccc1)C(=O)O`, the outcome was active.

`CC1CCN(C(=O)COc2ccccc2F)CC1`: the result was inactive.

Consider `Cn1c(-c2ccco2)nc2cc3ccccc3cc21`, for which the molecule was called active.

For `COc1ccc(N=C2SCC(=O)N2c2ccc(OC)cc2)cc1`, the molecule was called inactive.

Turning to `CCOc1ccc(C2Oc3nc(SC)nnc3-c3ccccc3N2C(C)=O)cc1OC` (stereo unspecified), the molecule was classed as inactive.

As to `COc1cc(C(=O)N2CCN(C(=O)Cc3ccccc3)CC2)cc(OC)c1OC`, the result was inactive.

On to `COc1ccc(C(=O)Nc2nc3ccccc3[nH]2)cc1OC`, for which the outcome was inactive.

As for `CCc1nc(OCC(=O)c2ccccc2)c(C#N)c2c1COC(C)(C)C2`, the molecule was classed as inactive.

For the molecule `CCOc1cc(-c2nnc(-c3ccco3)o2)cc(OCC)c1OCC`, the molecule was called inactive.

For the molecule `Cc1ccc(-c2nc(=S)c3c(n2CC2CCCO2)CC(C)(C)OC3)cc1` (stereo unspecified), the call was inactive.

Turning to `O=C(CCN1C(=O)c2ccccc2C1=O)Nc1ccccn1`, the molecule was classed as inactive.

As to `COC(=O)CSc1nc2ccc(C)cc2[nH]1`, the outcome was inactive.

With `CCn1c(=O)cc(SCC(=O)Nc2ccccc2N2CCN(C)CC2)c2ccccc21`, the outcome was inactive.

As for `Cc1oc(-c2ccccc2)cc1C(N)=O`, the result was inactive.

Consider `Cc1ccc(C(=O)Nc2cccc(C(=O)N3CCN(C)CC3)c2)cc1`, for which the result was inactive.

In the case of `Fc1ccccc1-c1nc(-c2ccccc2)no1`, the outcome was inactive.

For the molecule `COc1ccc(S(=O)(=O)NCC(c2cccnc2)N2CCN(C)CC2)cc1C` (stereo unspecified), the molecule was classed as inactive.

As to `c1ccc(-c2noc(-c3ccc4ccccc4c3)n2)cc1`, the molecule was classed as active.

As to `O=C1c2ccccc2C(=O)C1c1ccc2ccccc2n1`, the outcome was active.

Take `Cc1noc(C)c1CSc1nnc2n(-c3ccccc3)c(=O)c3ccccc3n12`: the result was inactive.

For `Cc1cc2c(c(=O)n1Cc1ccccn1)C(C(C)C)C(C#N)=C(N)O2` (stereo unspecified), the molecule was called inactive.

For the molecule `Cc1ccc(Cn2c(NCCc3ccccc3)nc3c2c(=O)n(C)c(=O)n3C)cc1`, the result was inactive.

On to `CCN1CCN(/C=N/c2nc3c(s2)CCCC3)CC1`, for which the outcome was active.

Take `O=C(NNC(=O)c1ccccc1Br)c1ccc(SCC2CCCO2)c([N+](=O)[O-])c1` (stereo unspecified): the molecule was called inactive.

For the molecule `CCOC(=O)c1[nH]c2c(c1C)C(=O)CC(c1ccc(F)cc1)C2` (stereo unspecified), the molecule was classed as active.

Consider `Cc1ccc(C2/C(=C(\O)c3ccc4c(c3)OCCO4)C(=O)C(=O)N2CCCN(C)C)o1` (stereo unspecified), for which the molecule was classed as inactive.

With `COc1ccc(OC)c(NS(=O)(=O)c2ccc(N3CCCC3=O)cc2)c1`, the molecule was classed as active.

Take `CCC1=C2CC[C@H]3C(=O)N(CC(=O)OC)C(=O)[C@H]3[C@H]2[C@@]2(Cc3ccccc3)C(=NCCc3c[nH]c4ccccc34)OC(=O)N2C1=O`: the call was inactive.

Turning to `COc1cccc(-c2cc(C(F)(F)F)n3nc(N)nc3n2)c1`, the outcome was inactive.

In the case of `CCOc1ccc(Nc2cc(C)nc(-n3nc(C)cc3C)n2)cc1`, the molecule was called inactive.

`C=CCc1c(C)nc(SC)nc1Nc1ccc(C(C)=O)cc1`: the call was inactive.

With `CCCn1c(=S)[nH]c2cc(OC)c(OC)cc2c1=O`, the outcome was inactive.

`CN=Cc1c(NC)nc2c(C)cccn2c1=O`: the molecule was called inactive.

For `CCC(=O)Nc1cc2nn(-c3ccccc3)nc2cc1Cl`, the outcome was active.

On to `CCCC1(C(=O)OC)NC(c2cc(OC)c(OC)c(OC)c2)C2C(=O)N(CC)C(=O)C21` (stereo unspecified), for which the call was inactive.

As to `O=c1[nH]c(=O)n([C@H]2C[C@H](O)[C@@H](CO)O2)cc1C(F)(F)F`, the molecule was called inactive.

As for `CC1=CC(C)(C)N(S(=O)(=O)c2ccc(C)cc2)c2ccccc21`, the molecule was classed as active.

For `O=C1C(C=Nc2ccccc2O)=C(O)c2ccccc21`, the molecule was classed as inactive.

`Cc1cc(C)nc(N2CCN(c3nc(C)nc4c3oc3ccccc34)CC2)n1`: the molecule was called inactive.

On to `CCn1c(=O)c2c(nc3n2CC(C)CN3CCc2ccccc2)n(C)c1=O` (stereo unspecified), for which the outcome was inactive.

With `Cn1c(NC(=O)CC(C)(C)C)cc(=O)n(C)c1=O`, the outcome was inactive.

With `CC(=O)N(CCc1ccccc1C)Cc1cc2cc3c(cc2[nH]c1=O)OCO3`, the call was inactive.

For `O=C(CC(=O)Nc1ccccn1)Nc1ccccn1`, the molecule was called inactive.

As for `CCOC(=O)C1C(=O)NC(N2CCN(Cc3ccccc3)CC2)=NC1c1ccccc1` (stereo unspecified), the call was inactive.

`CC(C)Oc1ccccc1C1CC(=O)Nc2cc3c(cc21)OCCO3` (stereo unspecified): the result was inactive.

With `O=C(O)CCC(=O)c1c[nH]c2ccccc12`, the molecule was called inactive.

Take `c1ccc(-c2noc(-c3cccnc3)n2)nc1`: the result was inactive.

Take `CCCc1cc(C(=O)Nc2nnc(C)s2)cs1`: the molecule was classed as inactive.

Consider `O=C(Cn1cnc2ccccc2c1=O)N1CCOCC1`, for which the molecule was called inactive.

For the molecule `CCOC(=O)c1ccccc1NC(=O)CN(c1ccccc1C)S(C)(=O)=O`, the result was inactive.

Turning to `O=C(CCCO)c1ccc2c(c1)OCCO2`, the molecule was called inactive.

As for `CCSc1nc(N)c(C#N)c(-c2ccco2)c1C#N`, the result was inactive.

Regarding `C=CCOc1cc(C)nc(-c2ccccc2O)n1`, the molecule was called inactive.

As to `Oc1c(C(Nc2nc3ccccc3s2)c2ccco2)ccc2cccnc12` (stereo unspecified), the molecule was called inactive.

With `CCSc1nnc(-c2ccc(S(=O)(=O)N3CCOCC3)cc2)n1CC1CCCO1` (stereo unspecified), the molecule was called inactive.

The values are drawn from PubChem BioAssay AID618 (Sanford-Burnham Center for Chemical Genomics, 2007).
